Experimental findings from PubChem BioAssay are described below.

The nature of assay [1]: antimalarial activity against Dd2 strain (AID 2302;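 active = growth inhibition above 50% at the single 2 µM test dose, taken to imply half-maximal potency below 2 µM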;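 also: 0% = DMSO untreated growth and 100% = chloroquine plus artemisinin killed control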). The settings on record: P. falciparum Dd2 in RBCs, LDH growth readout, 72 h; at 2 µM; active compounds read high.
A short description of assay [2]: human hepatoma cell viability loss – ATP luminescence, cytotoxicity control for P. falciparum antimalarial project, primary screen (AID 2303;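 active = inhibition above 50%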;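 also: 0% = DMSO wells and 100% = digitonin-killed cells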). The settings on record: HepG2 viability, 24-48 h, at 10 µM, active compounds read high.
For assay [3], the target named is L-lactate dehydrogenase (Plasmodium falciparum (isolate CDC / Honduras)) (UniProt Q27743). Put plainly: PfLDH activity inhibition – cell lysate, 3D7 strain, counter-screen for P. falciparum growth inhibition project (AID 2304).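 Also: 0% = vehicle and 100% = reference inhibitor.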 The settings on record: P. falciparum 3D7 crude extract, LDH APAD/NBT absorbance; at 2 µM; active compounds read high. In general terms: A counterscreen serves to expose hits that act by an unwanted route or on another target.

The nature of assay [4]: inhibition of 3D7 malaria parasite growth – strain 3D7 (AID 2306).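 Also: 0% = DMSO wells and 100% = chloroquine plus artemisinin control wells.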 The settings on record: P. falciparum 3D7 erythrocytic growth, LDH absorbance, 72 h; at 2 µM; active compounds read high.
For assay [5], the target named is Calcium-dependent protein kinase 1 (Plasmodium falciparum (isolate 3D7)) (UniProt P62344). Put plainly: PfCDPK1 kinase inhibitors, biochemical, TCAMS library (AID 1159585; cut-off not given, nearly all actives have IC50 up to about 0.98 µM;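 also: inhibitors leave more ATP so luminescence rises with inhibition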). Conditions: recombinant PfCDPK1, Kinase-Glo ATP depletion luminescence. (Kinase-Glo measures the ATP left after a reaction by luminescence.)
Assay [6] addresses Plasmodium falciparum protein kinase 6 (PK6, PF3D7_1337100) (UniProt Q8IDW1). Put plainly: PfPK6 kinase inhibitors, biochemical, TCAMS library (AID 1159586). The settings on record: recombinant PfPK6, Kinase-Glo ATP depletion luminescence.
Assay [7] deals with Protein kinase 7 (PK7), Plasmodium falciparum 3D7 (PF3D7_0213400) (UniProt Q7YTF7). In words: inhibition of Plasmodium PK7 catalytic activity – biochemical, TCAMS antimalarial set, Kinase-Glo luminescence (AID 1159587). Conditions: recombinant PfPK7, Kinase-Glo ATP depletion luminescence.
In assay [8] the target is Calcium-dependent protein kinase 4 (Plasmodium falciparum (isolate 3D7)) (UniProt Q8IBS5). In words: PfCDPK4 kinase inhibitors, biochemical, TCAMS library (AID 1159588; cut-off not given, nearly all actives have IC50 up to about 0.91 µM). Conditions: recombinant PfCDPK4, Kinase-Glo ATP depletion luminescence.

Values without a mark were called inactive. For some of these results: Potency and affinity values are given separately. Calls of active or inactive are those of the source. Unless noted, no rule for the calls is given here.

Sequence of Calcium-dependent protein kinase 1 (Plasmodium falciparum (isolate 3D7)) (P62344 whole entry, looked up): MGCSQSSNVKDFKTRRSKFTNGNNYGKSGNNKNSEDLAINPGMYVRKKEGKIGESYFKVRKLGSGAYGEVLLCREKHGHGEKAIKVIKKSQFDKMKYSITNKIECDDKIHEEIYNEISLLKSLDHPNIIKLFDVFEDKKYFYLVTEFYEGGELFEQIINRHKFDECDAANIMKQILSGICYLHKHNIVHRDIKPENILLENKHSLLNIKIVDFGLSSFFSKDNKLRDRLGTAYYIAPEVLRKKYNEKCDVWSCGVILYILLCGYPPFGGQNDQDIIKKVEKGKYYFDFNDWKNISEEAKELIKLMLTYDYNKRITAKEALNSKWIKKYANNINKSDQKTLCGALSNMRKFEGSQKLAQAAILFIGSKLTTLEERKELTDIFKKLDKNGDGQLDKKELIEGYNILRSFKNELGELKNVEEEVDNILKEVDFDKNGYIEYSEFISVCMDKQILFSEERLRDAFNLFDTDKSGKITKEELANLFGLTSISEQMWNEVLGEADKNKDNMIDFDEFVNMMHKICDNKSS
Sequence of L-lactate dehydrogenase (Plasmodium falciparum (isolate CDC / Honduras)) (Q27743 whole entry, looked up): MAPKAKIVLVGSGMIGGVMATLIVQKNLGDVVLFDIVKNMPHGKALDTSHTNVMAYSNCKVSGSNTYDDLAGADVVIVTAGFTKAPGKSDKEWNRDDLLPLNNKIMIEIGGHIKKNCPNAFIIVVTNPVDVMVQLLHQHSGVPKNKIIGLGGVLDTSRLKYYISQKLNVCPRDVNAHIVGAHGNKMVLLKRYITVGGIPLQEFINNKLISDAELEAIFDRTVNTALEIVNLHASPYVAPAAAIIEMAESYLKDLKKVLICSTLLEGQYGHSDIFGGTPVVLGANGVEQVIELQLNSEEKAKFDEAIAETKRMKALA
Sequence of Calcium-dependent protein kinase 4 (Plasmodium falciparum (isolate 3D7)) (Q8IBS5 whole entry, looked up): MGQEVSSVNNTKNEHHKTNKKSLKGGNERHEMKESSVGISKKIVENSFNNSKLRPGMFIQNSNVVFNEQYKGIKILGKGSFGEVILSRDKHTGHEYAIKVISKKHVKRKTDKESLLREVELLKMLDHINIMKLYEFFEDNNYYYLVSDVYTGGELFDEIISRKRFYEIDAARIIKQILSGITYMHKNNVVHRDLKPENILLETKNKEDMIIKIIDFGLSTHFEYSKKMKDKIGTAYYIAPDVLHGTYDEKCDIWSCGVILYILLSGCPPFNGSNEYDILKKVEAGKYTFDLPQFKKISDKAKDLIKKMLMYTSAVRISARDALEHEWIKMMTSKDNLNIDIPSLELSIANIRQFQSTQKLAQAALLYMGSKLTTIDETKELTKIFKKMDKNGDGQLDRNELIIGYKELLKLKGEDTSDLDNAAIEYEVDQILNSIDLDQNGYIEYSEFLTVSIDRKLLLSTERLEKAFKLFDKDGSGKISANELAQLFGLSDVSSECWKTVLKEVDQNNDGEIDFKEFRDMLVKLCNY
Sequence of Plasmodium falciparum protein kinase 6 (PK6, PF3D7_1337100) (Q8IDW1 1-305): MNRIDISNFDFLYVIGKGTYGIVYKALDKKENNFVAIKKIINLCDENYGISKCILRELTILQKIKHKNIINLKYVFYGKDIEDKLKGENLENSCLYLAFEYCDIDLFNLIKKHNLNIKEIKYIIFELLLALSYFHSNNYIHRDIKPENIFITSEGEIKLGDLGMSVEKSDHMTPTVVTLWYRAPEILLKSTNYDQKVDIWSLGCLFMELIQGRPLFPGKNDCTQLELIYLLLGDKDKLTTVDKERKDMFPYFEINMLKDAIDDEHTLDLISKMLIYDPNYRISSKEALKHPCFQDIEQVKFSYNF
Sequence of Protein kinase 7 (PK7), Plasmodium falciparum 3D7 (PF3D7_0213400) (Q7YTF7 1-343): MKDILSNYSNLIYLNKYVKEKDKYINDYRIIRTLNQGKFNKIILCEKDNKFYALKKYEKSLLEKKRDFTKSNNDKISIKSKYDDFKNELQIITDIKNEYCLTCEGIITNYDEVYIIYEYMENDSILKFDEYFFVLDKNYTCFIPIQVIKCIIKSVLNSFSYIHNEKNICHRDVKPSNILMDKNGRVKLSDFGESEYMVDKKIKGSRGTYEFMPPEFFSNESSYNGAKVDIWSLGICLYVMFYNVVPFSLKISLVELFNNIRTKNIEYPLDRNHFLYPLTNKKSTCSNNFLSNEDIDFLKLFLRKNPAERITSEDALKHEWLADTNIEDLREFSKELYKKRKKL

One may read the inhibition as the relative decrease from the control value, in per cent. `CCCNCc1ccc(-c2ccc(CN(CCOC)C(=O)Cc3cccnc3)cc2)nc1`: the values for the growth inhibition in assay [1] and in assay [4] were 13% and 92% (active), respectively. Moreover, the inhibition in assay [2] is 10%; in assay [3], -1%. The result in assay [5], in assay [6], in assay [7] and in assay [8] was inactive.

`Cc1cc(-c2cccc(CNCc3ccc(F)cc3)c2)ccc1S(=O)(=O)NCCN1CCCC1`: the growth inhibition in assay [1] is 64% (active); in assay [4], 101% (active). The inhibition is 49% in assay [2] and 4% in assay [3]. For the same compound, the outcome in assay [5], in assay [6], in assay [7] and in assay [8] was inactive.

`CS(=O)(=O)Nc1ccc2c(C3CCN(CCC4CCN(C(=O)/C=C/c5ccc(Cl)c(Cl)c5)CC4)CC3)c[nH]c2c1`: the growth inhibition was 63% (active) in assay [1] and 99% (active) in assay [4]. The inhibition in assay [2] is 35%; in assay [3], -3%. The outcome in assay [5], in assay [6], in assay [7] and in assay [8] was inactive.

As for `FC(F)(F)c1ccc2c(NN=Cc3cccc(Cl)c3)ccnc2c1`, the growth inhibition in assay [1] was 59% (active); in assay [4], 93% (active). For the same compound, the inhibition in assay [2] is 7%; in assay [3], -3%. Besides, the result in assay [5], in assay [6], in assay [7] and in assay [8] was inactive.

`COc1ccc(O)c(C(=O)c2cc(C(=O)NCCc3ccccc3)c(=O)n(CCc3ccccc3)c2)c1`: the growth inhibition in assay [1] was 18%; in assay [4], 97% (active). Moreover, the inhibition in assay [2] is 11%; in assay [3], -2%. For the same compound, the outcome in assay [5], in assay [6], in assay [7] and in assay [8] was inactive.

`NS(=O)(=O)c1ccc(CNc2ccc3ncc(-c4ccc(OC(F)(F)F)cc4)n3n2)cc1`: the growth inhibition in assay [1] was 99% (active); in assay [4], 97% (active). The inhibition in assay [2] was 10%; in assay [3] it was -7%. For the same compound, the result in assay [5], in assay [6], in assay [7] and in assay [8] was inactive.

With `CCn1ccc2c(N3CCCS3(=O)=O)cc(C(=O)N[C@@H](Cc3ccccc3)[C@H](O)CNC(C)(C)CCCC(C)C)cc21`, the growth inhibition was 98% (active) in assay [1] and 97% (active) in assay [4]. In addition, the values for the inhibition in assay [2] and in assay [3] were 8% and 0%, respectively. Further, the outcome in assay [5], in assay [6], in assay [7] and in assay [8] was inactive.

Take `CC(Nc1nc(Nc2ccc(F)cc2)nc(SCC(N)=O)n1)c1ccccc1` (stereo not given): the growth inhibition in assay [1] was 87% (active); in assay [4], 90% (active). Further, the values for the inhibition in assay [2] and in assay [3] were 14% and -2%, respectively. The outcome in assay [5], in assay [6], in assay [7] and in assay [8] was inactive.

`Cc1cccc2[nH]c(-c3ccc(-c4ccc(NC(=O)CN5CCN(C)CC5)cc4)cc3)nc12`: the growth inhibition in assay [1] was 83% (active); in assay [4], 100% (active). In addition, the values for the inhibition in assay [2] and in assay [3] were 29% and 1%, respectively. Further, the outcome in assay [5], in assay [6], in assay [7] and in assay [8] was inactive.

`Cc1cc(N[C@@H](CC(C)C)C(=O)NCCOc2ccccc2)nc(NCCc2ccc(F)cc2)n1`: the growth inhibition was 54% (active) in assay [1] and 95% (active) in assay [4]. Further, the inhibition was 25% in assay [2] and 1% in assay [3]. Moreover, the outcome in assay [5], in assay [6], in assay [7] and in assay [8] was inactive.

Turning to `CCN(CC)CC(O)Cc1c2ccc([N+](=O)[O-])cc2nc2cc(OC)c(OC)cc12` (stereo not given), the growth inhibition is 37% in assay [1] and 100% (active) in assay [4]. In addition, the inhibition is 41% in assay [2] and -6% in assay [3]. For the same compound, the outcome in assay [5], in assay [6], in assay [7] and in assay [8] was inactive.

Regarding `CC[C@]1(C)C[C@@H](NC(=O)NC(=O)c2ccc(OC)cc2)[C@]2(C)[C@H](C)CC[C@]3(CCC(=O)[C@H]32)[C@@H](C)[C@@H]1OC(=O)NC(=O)c1ccc(OC)cc1`, the growth inhibition in assay [1] was 98% (active); in assay [4], 100% (active). For the same compound, the inhibition in assay [2] is 10%; in assay [3] it was -5%. For the same compound, the outcome in assay [5], in assay [6], in assay [7] and in assay [8] was inactive.

With `CCn1c(-c2nonc2N)nc2c(-c3cccc(NC(=O)Nc4cccc(OC)c4)c3)ncc(OCCCN)c21`, the values for the growth inhibition in assay [1] and in assay [4] were 69% (active) and 92% (active), respectively. Moreover, the inhibition in assay [2] is 1%; in assay [3], 4%. In addition, the outcome in assay [5], in assay [6], in assay [7] and in assay [8] was inactive.

Turning to `CC(Cc1ccc(NC(=O)COc2ccc(CC(C)NCCc3cccc(Cl)c3)cc2)cc1)NCCc1cccc(Cl)c1` (stereo not given), the growth inhibition is 98% (active) in assay [1] and 105% (active) in assay [4]. For the same compound, the inhibition in assay [2] was 100% (active); in assay [3] it was 4%. Further, the outcome in assay [5], in assay [6], in assay [7] and in assay [8] was inactive.

`Cc1cccc2[nH]c(-c3cccc(-c4cccc(NC(=O)C5CC(=O)Nc6ccccc65)c4)c3)nc12` (stereo not given): the growth inhibition in assay [1] was 25%; in assay [4], 85% (active). Besides, the inhibition was 13% in assay [2] and 0% in assay [3]. The outcome in assay [5], in assay [6], in assay [7] and in assay [8] was inactive.

Turning to `NC(N)=NN=Cc1c2ccccc2c(Cl)c2ccc(Cl)cc12`, the growth inhibition was 89% (active) in assay [1] and 98% (active) in assay [4]. Also, the results for the inhibition in assay [2] and in assay [3] were 97% (active) and 8%, respectively. Besides, the result in assay [5], in assay [6], in assay [7] and in assay [8] was inactive.

Take `CC(C)C[C@H](NC(=O)c1cc(-c2ccc(F)cc2)no1)C(=O)O` (tested in a mixture with another compound): the results for the growth inhibition in assay [1] and in assay [4] were 4% and 82% (active), respectively. In addition, the inhibition in assay [2] was 7%; in assay [3], -2%. In addition, the result in assay [5], in assay [6], in assay [7] and in assay [8] was inactive.

In the case of `Cc1c(Cn2ncc(N3CCC(N)CC3)c(Cl)c2=O)cccc1NC(=O)Nc1ccc(-c2ccccc2)cc1`, the figures for the growth inhibition in assay [1] and in assay [4] were 43% and 97% (active), respectively. Also, the inhibition in assay [2] was 19%; in assay [3] it was -1%. Besides, the outcome in assay [5], in assay [6], in assay [7] and in assay [8] was inactive.

For `COc1cccc(-c2ccc(C(=O)NC3CCN(Cc4ccc(N(C)C)cc4)CC3)s2)c1`, the results for the growth inhibition in assay [1] and in assay [4] were 20% and 81% (active), respectively. The values for the inhibition in assay [2] and in assay [3] were 8% and -1%, respectively. Besides, the result in assay [5], in assay [6], in assay [7] and in assay [8] was inactive.

Regarding `O=C(NCc1ccc2c(c1)OCO2)c1nn(CCN2CCC(N3CCCC3)CC2)cc1-c1ccc(Cl)c(Cl)c1`, the figures for the growth inhibition in assay [1] and in assay [4] were 17% and 94% (active), respectively. Further, the inhibition in assay [2] is 21%; in assay [3], -2%. Moreover, the outcome in assay [5], in assay [6], in assay [7] and in assay [8] was inactive.
